Laboratory results: PubChem BioAssay (NCATS)
Results filed as inconclusive are left out. Activity calls are given as the source filed them. Calls come from the whole dose curve; as a rule, active = well fitted curve in the direction sought with a large enough effect; inconclusive = small, poorly fitted or top-dose-only effect, or another doubt; inactive = no such curve, though single readings can be large; an effect the other way counts as inactive or inconclusive.

Key:
MCC-13 = test: qHTS assay to identify novel small-molecules to repurpose for Merkel cell carcinoma treatment (AID 1296009); conditions: MCC and control cell lines, CellTiter-Glo viability, 72 h; series mostly up to 46 µM; note: nearly all actives have a fitted effect of over 60% in size
In short: (§1)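 Cells were treated for 72 hr at 37 degree celsius with compounds in 8- or 11-point dose response. Viability was read by CellTiter-Glo luminescence, normalized to no-cell (cytotoxicity) and DMSO controls.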

MCC-26 = test: as above; conditions: MCC and control cell lines, CellTiter-Glo viability, 72 h; series mostly up to 46 µM
In short: as §1

MKL-1 = test: as above; conditions: MCC and control cell lines, CellTiter-Glo viability, 72 h; series mostly up to 46 µM
In short: as §1

MKL-2 = test: as above; conditions: MCC and control cell lines, CellTiter-Glo viability, 72 h; series mostly up to 46 µM
In short: as §1

UISO = test: as above; conditions: MCC and control cell lines, CellTiter-Glo viability, 72 h; series mostly up to 46 µM
In short: as §1

WaGa = test: as above; conditions: MCC and control cell lines, CellTiter-Glo viability, 72 h; series mostly up to 46 µM
In short: as §1

C33A = test: Primary qHTS to identify gynecologic anti-cancer compounds using libraries of approved drugs and bioactive compounds (AID 1345084); conditions: Gynecologic cancer cell panel viability, ATPlite luminescence, 48 h; series mostly up to 57.5 µM; note: nearly all actives have a fitted effect of over 55% in size
In short: (§2)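 Measured: luminescence after ATPlite addition (15 min, RT). Exposure: 48 h, 37 C, 5% CO2.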

CAOV3 = test: as above; conditions: Gynecologic cancer cell panel viability, ATPlite luminescence, 48 h; series mostly up to 57.5 µM
In short: as §2

CASKI = test: as above; conditions: Gynecologic cancer cell panel viability, ATPlite luminescence, 48 h; series mostly up to 57.5 µM
In short: as §2

Es-2 = test: as above; conditions: Gynecologic cancer cell panel viability, ATPlite luminescence, 48 h; series mostly up to 57.5 µM
In short: as §2

HeLa = test: as above; conditions: Gynecologic cancer cell panel viability, ATPlite luminescence, 48 h; series mostly up to 57.5 µM
In short: as §2

Hek293T = test: as above; conditions: Gynecologic cancer cell panel viability, ATPlite luminescence, 48 h, control line for the selectivity index; series mostly up to 57.5 µM
In short: as §2

JEG-3 = test: as above; conditions: Gynecologic cancer cell panel viability, ATPlite luminescence, 48 h; series mostly up to 57.5 µM
In short: as §2

OV90 = test: as above; conditions: Gynecologic cancer cell panel viability, ATPlite luminescence, 48 h; series mostly up to 57.5 µM
In short: as §2

PA-1 = test: as above; conditions: Gynecologic cancer cell panel viability, ATPlite luminescence, 48 h; series mostly up to 57.5 µM
In short: as §2

Tov-21-G = test: as above; conditions: Gynecologic cancer cell panel viability, ATPlite luminescence, 48 h; series mostly up to 57.5 µM
In short: as §2

SKOV3 = test: as above; conditions: Gynecologic cancer cell panel viability, ATPlite luminescence, 48 h; series mostly up to 57.5 µM
In short: as §2

Measured: Potency

CC(=O)NCCCCCC(=O)O
not listed: SKOV3
inactive: all other assays above

CCCCCCCCCCCCCCC[C@H](O)[C@@H](N)CO
inactive: all assays above

CNCCc1ccccn1
not listed: SKOV3
inactive: all other assays above

O=C1c2cccc3c2[C@H](CCC3)CN1[C@@H]1CN2CCC1CC2
inactive: all assays above

CCCCC(CC)COC(=O)/C=C/c1ccc(OC)cc1 (stereo not drawn)
inactive: all assays above

O=C(O)C1(C(=O)O)CCC1.[NH2-].[NH2-].[Pt+2]
inactive: all assays above

NC(=S)N/N=C/c1cccnc1
inactive: all assays above

COc1cc(C(=S)N2CCOCC2)ccc1O
not listed: CAOV3
inactive: all other assays above
